Source: PubChem BioAssay
Methyltransferases: Primary Screen for Target Class Profiling of Small Molecule Inhibitors of Methyltransferases; purified enzyme, MTase-Glo SAH luminescence; stronger effect = lower value; 3.9% of 25,000 active; calls only at 40 µM; call rule not given here
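Each enzyme was reacted with SAM and its substrate, with compounds tested once at 40 uM; SAH formed was read by MTase-Glo luminescence.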
Calls only; n = inactive; + = active, no number. The full list was thinned out, with hits kept by preference.

SMILES	Methyltransferases
CC1CCC(NC(=O)C2(C)Cn3c(cc4sccc43)C(=O)N2CCc2ccc(Cl)cc2)CC1 (stereo not drawn)	n
COc1ccc2cc3n(c2c1)CC(C)(C(=O)NC1CCCCC1)N(Cc1ccc2c(c1)OCO2)C3=O (stereo not drawn)	n
CSCC1OC(n2cnc3c(=O)[nH]cnc32)C(O)C1O (stereo not drawn)	n
Cc1ccc(Cn2c(=O)c3ccccc3n3c(CCC(=O)NCCC(C)C)nnc23)cc1	n
Cc1ccc(Cn2c(=O)c3ccccc3n3c(CCC(=O)NCC(C)c4ccccc4)nnc23)cc1 (stereo not drawn)	n
CC1CC(C)CN(S(=O)(=O)c2ccc3c(c2)oc(=O)n3CC(=O)NC2CCCCC2C)C1 (stereo not drawn)	n
COc1ccc(CCN(C)CCc2ccc(OC)c(OC)c2)cc1OC	n
COC(=O)c1cc2n(n1)CC(C)(C(=O)NC1CCC(C)CC1)N(c1cc(Cl)ccc1C)C2=O (stereo not drawn)	n
O=C(c1ccccc1)c1ccc2nc(NC(=O)c3csc(C4CCN(c5ncnc6ccsc56)CC4)n3)[nH]c2c1	+
Cc1ccc(Cl)cc1N1C(=O)c2cc(-c3cccs3)nn2CC1(C)C(=O)NC1CCCCC1 (stereo not drawn)	n
CCOC(=O)c1cnc2ccc(-c3cncc(NS(=O)(=O)c4ccccc4)c3)cn12	+
O=C(O)c1cccnc1Nc1cccc(C(F)(F)F)c1	n
C[C@](Cc1ccc(O)c(O)c1)(NN)C(=O)O	+
C=C1[C@H]2[C@H](O[C@@H]3O[C@H](COC(=O)/C=C/c4cc(OC)c(O)c(OC)c4)[C@@H](O)[C@H](O)[C@H]3O)OC=C(C(=O)O)[C@H]2C[C@@H]1O	+
COc1ccc(OC)c2c1cc1n2CC(C)(C(=O)NC2CCCCC2)N(Cc2cccs2)C1=O (stereo not drawn)	n
CCC1C(=O)N(C)c2cnc(Nc3ccc(C(=O)NC4CCN(C)CC4)cc3OC)nc2N1C1CCCC1 (stereo not drawn)	+
COC(=O)C1=COC(O[C@@H]2O[C@H](CO[C@@H]3O[C@H](COC(=O)/C=C\c4ccc(O)cc4)[C@@H](O)[C@H](O)[C@H]3O)[C@@H](O)[C@H](O)[C@H]2O)C2C(CO)=CCC12 (stereo partly drawn)	n
CCN1C(=O)c2cc(C(=O)NCCCc3ccccc3)nn2CC1(C)C(=O)NC1CCCC1 (stereo not drawn)	n
COc1ccccc1CN1C(=O)c2cc(-c3ccccc3)nn2CC1(C)C(=O)NCc1ccccc1 (stereo not drawn)	n
CC[C@H](C)C(=O)O[C@H]1C[C@@H](C)C=C2C=C[C@H](C)[C@H](CC[C@@H]3C[C@@H](O)CC(=O)O3)[C@H]21	n
Cc1ccc(C)c(Cn2nc3n(CC(C)C)c(=O)c4ccc(C(=O)NC(C)C)cc4n3c2=O)c1	n
Cc1ccc(CNC(=O)C2(C)Cn3nc(C(=O)NCc4ccc(OC(C)C)cc4)cc3C(=O)N2C)cc1 (stereo not drawn)	n
O=C(c1ccc(C(F)(F)F)cc1)N1CCCC(C(=O)N2CCC(N3Cc4cccn4C3=O)CC2)C1 (stereo not drawn)	n
Nc1ncnc2c1ncn2[C@H]1O[C@@H](C(=O)N2CCN(CC(=O)Nc3cccc4c3CNC4=O)CC2)[C@H](O)[C@@H]1O	+
COc1cc(/C=C/C(=O)OC[C@H]2O[C@@](CO)(O[C@H]3O[C@H](CO)[C@@H](O)[C@H](O)[C@H]3O)[C@@H](OC(=O)/C=C/c3ccc(O)c(OC)c3)[C@@H]2O)ccc1O	+
SMILES	Methyltransferases
CCCn1c(=O)c2cc(Cl)ccc2n2c(=O)n(CC(=O)c3ccc(OC)c(OC)c3)nc12	n
Cc1ccc(C)c(N2C(=O)c3cc4sccc4n3CC2(C)C(=O)NC2CCC(C)CC2)c1 (stereo not drawn)	n
O=c1c2ccccc2n2c(SCc3ccccc3F)nnc2n1CCc1ccccc1	n
COC(=O)c1cc2n(n1)CC(C)(C(=O)NC1CCCCC1)N(Cc1ccccc1OC)C2=O (stereo not drawn)	n
COCCCNC(=O)C1(C)Cn2nc(-c3ccccc3)cc2C(=O)N1Cc1ccccc1Cl (stereo not drawn)	n
CCCn1c(=O)c2cc(F)ccc2n2c(SCc3cccc(Cl)c3)nnc12	n
O=C(O)c1ccc2c(c1)nc(Nc1cccc(Cl)c1)c1ccncc12	+
O=C(CCn1ccc2cc(S(=O)(=O)N3CCCC3)ccc21)NCc1ccc2c(c1)OCO2	n
COc1ccc(CNC(=O)CSc2nnc3n(CCc4ccccc4)c(=O)c4ccccc4n23)cc1	n
CNS(=O)(=O)CC1CCC(N(C)c2ncnc3[nH]ccc23)CC1 (stereo not drawn)	+
CCC(C)NC(=O)c1ccc2c(=O)n(CC(C)C)c3nn(Cc4cccc(Cl)c4)c(=O)n3c2c1 (stereo not drawn)	n
C=CC(=O)Nc1cccc(Nc2nc(Nc3ccc(N4CCN(C(C)=O)CC4)cc3OC)ncc2C(F)(F)F)c1	n
COc1ccc(NS(=O)(=O)c2cc3c(cc2Cl)n(C)c(=O)n3C)cc1	n
CC1(C(=O)NCc2ccc(Cl)cc2)Cn2c(ccc2-c2ccco2)C(=O)N1Cc1ccc(F)cc1 (stereo not drawn)	n
CSCCC(NC(=O)c1ccccc1NC(=O)c1ccc(C)cc1)C(=O)O (stereo not drawn)	n
CC1(O)CC(O)C2C(C(=O)O)=COC(OC3OC(CO)C(O)C(O)C3OC(=O)/C=C/c3ccc(O)cc3)C21 (stereo not drawn)	n
CC(=O)N[C@@H](CS)C(=O)O	n
COc1ccc2c(Oc3ccc(NC(=O)c4c(C)n(CC(C)(C)O)n(-c5ccccc5)c4=O)cc3F)ccnc2c1	+
CCCn1c(=O)c2cc(Cl)ccc2n2c(SCc3cccc(OC)c3)nnc12	n
CN(C)S(=O)(=O)N1CCc2c(nc3cc(-c4ccccc4)[nH]n3c2=O)C1	n
CCOc1ccc(CCN2C(=O)c3ccc(-c4ccco4)n3CC2(C)C(=O)NC2CCCCC2)cc1 (stereo not drawn)	n
CCCn1c(=O)c2cc(Cl)ccc2n2c(SCC(=O)Nc3ccccc3F)nnc12	n
CN1CCN(c2ccc(C(=O)Nc3n[nH]c4ccc(Cc5cc(F)cc(F)c5)cc34)c(NC3CCOCC3)c2)CC1	n
CC1(C)CC[C@]2(C(=O)O)CC[C@]3(C)C(=CCC4[C@@]5(C)C(=O)C[C@H](O)[C@@](C)(CO)C5CC[C@]43C)[C@@H]2C1 (stereo partly drawn)	n
CCOc1ccccc1NC(=O)N1Cc2c(sc3c2CCCC3)-n2cccc2C1c1cccc(OC)c1 (stereo not drawn)	n
SMILES	Methyltransferases
CCC(NC(C)C)C(O)c1ccc(O)c(O)c1 (stereo not drawn)	n
COc1ccc2c(c1)c(NC(C)=O)c1n2CC(C)(C(=O)NC2CCCC2)N(Cc2ccccc2)C1=O (stereo not drawn)	n
COc1ccc(-c2n[nH]n3c2nc(=O)c2ccc(C(=O)NCc4ccccc4)cc23)cc1	n
O=C(NC1CCCC1)N1CCCC(C(=O)N2CCC(c3nc4ncccc4[nH]3)C2)C1 (stereo not drawn)	n
COCC1CN(Cc2ccc(C(C)C)cc2)CC12CCNCC2 (stereo not drawn)	n
CN(C)CCCN1c2ccccc2Sc2ccc(Cl)cc21	n
O=C(Nc1ccc2c(c1)OCCO2)N1CCCC(CN2CCOCC2)CC1 (stereo not drawn)	n
COc1ccc(N2C(=O)c3cc4ccccc4n3CC2(C)C(=O)NC2CCCCC2)c(OC)c1 (stereo not drawn)	n
CN(C)CCNC(=O)c1cccn2c(=O)c3cc4ccccc4cc3nc12	+
C[C@@H]1O[C@@H](O[C@H]2[C@H](O[C@H]3[C@H](O[C@H]4CC[C@@]5(C)C(CC[C@]6(C)C5CC=C5[C@@H]7CC(C)(C)C[C@@H](O)[C@]7(C)CC[C@]56C)[C@@]4(C)CO)O[C@H](C(=O)O)[C@@H](O)[C@@H]3O)O[C@H](CO)[C@H](O)[C@@H]2O)[C@H](O)[C@H](O)[C@H]1O (stereo partly drawn)	n
CC(C)(O)/C=C1/C(=O)C(C)(C)C(=O)C(C)(C)C1(O)O[C@@H]1O[C@H](COC(=O)c2cc(O)c(O)c(O)c2)[C@@H](O)[C@H](O)[C@H]1O (stereo partly drawn)	+
CCc1ccccc1N1C(=O)c2cc3ccccc3n2CC1(C)C(=O)NCCC(C)C (stereo not drawn)	n
Cc1cccc(CN2CC(=O)N(Cc3ccc(F)cc3)c3ccccc3S2(=O)=O)c1	n
CN1C(=O)c2cc(NC(=O)c3cccc(N(C)C)c3)ccc2N2CCN=C12	n
